# This is a sample that favours compounds with a hit; in the whole collection about 2% have one here.
# TCR-CD3 inh – inhibitors of human TCR-CD3 interaction, primary screen, biochemical, fluorescence, TAMRA-labeled TCR probe; 0.37% of 360,000 active; inhibition, % at 9.4 µM; AID 651800, 2012; T-cell receptor (TCR); in the data active means inhibition above about 19%;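 further: recombinant mutant TCR 2C K166C tagged with TAMRA read by polarization; 0% = receptor in buffer alone and 100% = receptor with positive control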
# LEDGF integ inh – blockers of LEDGF/p75-dependent integrase strand transfer – biochemical, TR-FRET, high throughput, primary screen | 0.64% of 370,000 active | inhibition, % at 3.7 µM | AID 743269, 2014 | TR-FRET IN-LEDGF/p75 DNA integration, Eu/Cy5 | HIV-1 integrase (with human LEDGF/p75);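 active means inhibition above the screen-wide mean plus 3 SD, cut at about 13% in these data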;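 further: signal is the Cy5 over europium emission ratio at 671 and 618 nm; 0% = plate median of compound wells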
# Rin1-Abl PPI inh – inhibitors of Rin1-Abl protein binding, primary screen, biochemical, TR-FRET; Tyrosine-protein kinase ABL1 (Homo sapiens) + Ras and Rab interactor 1 (Homo sapiens), …; inhibition, % at 7.35 µM; 0.4% of 360,000 active; in the data active means inhibition above about 5%, passing the limit was not always enough
# MBD2 inh – inhibitors of MBD2 binding to methylated DNA, primary screen, biochemical, TR-FRET, DNA-binding domain, human | Methyl-CpG-binding domain protein 2 (Homo sapiens), Q9UBB5 | inhibition, % at 4.4 µM | AID 686964, 2013 | MBD2 binding to methylated oligonucleotide | 0.31% of 370,000 active; in the data active means inhibition above about 13%
# Target sequence (Q9UBB5 whole entry, looked up, the tested form may be a part): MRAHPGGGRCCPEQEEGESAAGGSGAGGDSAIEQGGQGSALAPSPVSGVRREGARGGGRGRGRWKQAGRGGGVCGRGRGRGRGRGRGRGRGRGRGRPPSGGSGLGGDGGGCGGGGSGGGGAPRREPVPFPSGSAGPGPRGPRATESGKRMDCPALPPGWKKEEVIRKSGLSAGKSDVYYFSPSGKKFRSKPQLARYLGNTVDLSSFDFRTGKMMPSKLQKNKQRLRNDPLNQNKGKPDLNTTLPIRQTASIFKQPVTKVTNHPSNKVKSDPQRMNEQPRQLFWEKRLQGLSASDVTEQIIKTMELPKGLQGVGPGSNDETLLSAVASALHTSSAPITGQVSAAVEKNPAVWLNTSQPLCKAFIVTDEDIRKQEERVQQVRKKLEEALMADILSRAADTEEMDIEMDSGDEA
# UHRF1 MBD2 ctr – UHRF1 methylated DNA binding inhibitors, primary screen, counter-screen for MBD2 inhibitor project, biochemical, TR-FRET, human UHRF1, single concentration | 0.75% of 370,000 active | UHRF1 binding to methylated oligo | inhibition, % at 4.4 µM | AID 687016, 2013 | E3 ubiquitin-protein ligase UHRF1 (Homo sapiens), Q96T88; in the data active means inhibition above about 21%;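 further: UHRF1 SRA domain binding a hemimethylated CpG hairpin DNA probe; 0% = median of test compound wells and 100% = reference inhibitor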
# Numbers without * were called inactive; / = no result given.
SMILES,TCR-CD3 inh,LEDGF integ inh,Rin1-Abl PPI inh,MBD2 inh,UHRF1 MBD2 ctr
O=C(Nc1ccn(C2CC(OC(=O)c3ccccc3)C(CO)O2)c(=O)n1)c1ccccc1 (stereo not drawn),-3.4,1.9,9.1*,2.5,-2.6
COc1cc(C(=O)OCC(=O)Nc2ccc(S(=O)(=O)NC3=NCCCCC3)cc2)cc(OC)c1OC,-2.7,-0.7,5.7,-2.2,-0.7
O=C(NCC1CCCO1)c1cc(S(=O)(=O)N2CCOCC2)c(Cl)cc1Cl (stereo not drawn),-3.0,-1.3,2.0,1.9,23.1*
CN1C(=O)CCC(CCC(=O)O)(c2ccccc2O)C1=O (stereo not drawn),3.7,-1.1,1.5,4.8,14.9
CC1Cc2cc(S(=O)(=O)NCCc3ccccc3)ccc2N1C(=O)C1CC1 (stereo not drawn),3.4,2.0,-1.7,-1.5,-0.5
COC(=O)c1ccc(N2NC(=O)/C(=C/c3ccc(-c4ccc(Cl)c(C(=O)O)c4)o3)C2=O)cc1,3.2,10.7,-4.6,9.0,39.4*
O=C(NC1CCN(Cc2ccccc2)CC1)c1cncc(Br)c1,-8.4,-4.6,-1.0,9.0,21.0*
O=C(CN1CCCCCCC1)Nc1cc(Cl)cc(Cl)c1,2.1,4.2,2.8,-5.1,57.1*
Cc1ccc(CNC(=O)C2CCN(S(=O)(=O)c3c(C)noc3/C=C/N(C)C)CC2)cc1,10.1,7.6,-2.0,-1.7,-2.6
CC(=O)N1CCN(S(=O)(=O)c2cccc(C(=O)NCc3ccc(F)cc3)c2)CC1,3.6,-1.7,6.5,4.2,-2.6
O=C(CSc1nc2nn(-c3ccccc3)c(=O)c-2c2n1CCCCC2)c1ccc(O)c(O)c1,/,/,16.1*,/,/
CC1(OC(=O)c2cccs2)C(=O)C=C2C=C3CCCN3C=C2C1=O (stereo not drawn),/,/,7.5,/,/
Cc1ccc(Cc2c(-c3ccc(C#N)cc3)nc3ccc(Br)cn23)cc1,-0.9,1.3,-7.5,11.5,22.1*
C=CCNC(=O)c1ccc(-n2cccc2)cc1,-0.8,1.8,0.1,10.5,23.8*
COc1cccc(CNC(=O)CCC2CCCN(C(=O)c3ccoc3)C2)c1 (stereo not drawn),-3.0,-5.4,5.6,11.4,24.8*
COc1ccccc1CNC(=O)C1(C)Oc2cccnc2NC1=O (stereo not drawn),-0.1,4.9,2.4,2.3,-1.0
Cc1ccc(C2CC(=O)C=C(NCc3ccccc3)C2)cc1 (stereo not drawn),4.0,-0.1,1.5,-4.4,36.4*
COCCCNC(=O)C[C@H]1C[C@@]2(C(=O)OC)C(=C[C@H](C3CCCC3)O[C@@H]2C)N(Cc2ccco2)C1=O,/,3.0,/,0.0,-1.1
COc1ccccc1N1CCN(C(=O)COc2cccc3ccccc23)CC1,-2.3,1.2,-0.3,0.7,-2.0
CCCCCCSc1ccc([C@H]2N[C@@](CC(C)C)(C(=O)OC)[C@H]3C(=O)N(CC)C(=O)[C@@H]23)cc1,9.5,2.5,-1.0,1.9,6.7
N#Cc1ccc(-c2nc3ccc(Br)cn3c2Cc2ccccc2)cc1,0.9,-4.7,-26.7,7.1,22.2*
Cc1ccc(S(=O)(=O)Nc2cc(C(=O)O)ccc2N2CCCCC2)cc1,5.7,-0.7,-4.6,-0.9,1.3
CC1CCCCC1NC(=O)CN1C(=O)c2ccccc2S1(=O)=O (stereo not drawn),1.6,0.5,2.8,3.5,0.8
O=C(N/N=C/c1ccc(F)cc1)c1ccccc1,1.7,-5.1,2.1,-3.7,27.1*
CC1(C(=O)NS(=O)(=O)c2ccc(Br)cc2)CCN1C(=O)CCC1CCCC1 (stereo not drawn),-4.9,-0.6,1.3,-2.0,9.0
C[C@H]1C(=O)N2[C@@H](C[C@]3(c4c[nH]c5ccccc45)c4ccccc4N(S(=O)(=O)c4ccccc4)[C@H]23)C(=O)N1C,/,-2.3,/,3.8,2.4
Cc1ccc(C2=N/C(=C\c3coc4ccccc4c3=O)C(=O)O2)cc1,2.7,40.0*,/,-2.2,3.6

# High-throughput results from PubChem BioAssay.
